Assay results: PubChem BioAssay (NCATS)
Inconclusive results are not listed. Activity calls are given as the source filed them. The call rests on the fitted dose curve; in most records, active means well fitted curve in the direction sought with a large enough effect; inconclusive means small, poorly fitted or top-dose-only effect, or another doubt; inactive means no such curve, though single readings can be large; an effect the other way counts as inactive or inconclusive. Peptide text beside a SMILES is read from it.

What was measured:
[1] = system: Zika virus NS2B-NS3 protease (linked construct); test: Confirmatory screen NINDS AMC qHTS for Zika virus inhibitors (AID 1347152); further: nearly all actives have a fitted effect of over 70% in size; further: potency means the concentration at half of the fitted maximal effect;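 on activity change, negative = inhibition: AMC fluorescence gain from cleaved Bz-Nle-KRR-AMC substrate over 15 min; top concentration of the series differs between compounds; 0% = no-inhibitor control and -100% = no-enzyme control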
Outline: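 Enzyme (1 nM, linked construct) was preincubated with compound for 15 minutes at room temperature in 10 mM Tris-HCl pH 8.0 with 0.01% Tween 20. Bz-Nle-Lys-Arg-Arg-AMC was then added to 10 microM, and AMC fluorescence was recorded immediately and after 15 minutes.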

[2] = system: Zika virus NS2B-NS3 protease (unlinked complex); test: Confirmatory screen GU AMC qHTS for Zika virus inhibitors (AID 1347153); details: Recombinant NS2B-NS3 protease, AMC substrate fluorescence;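 further: enzyme at 25 nM with substrate at 10 µM below its Km of 18.3 µM; potency means the concentration at half of the fitted maximal effect; nearly all actives have a fitted effect of over 70% in size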
Outline: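 Unlinked NS2B-NS3 complex (25 nM) in 10 mM Tris-HCl pH 8.0, 0.01% Tween 20 preincubated 15 min with compound, then 10 microM Bz-Nle-KRR-AMC (Km 18.3 µM). Fluorescence change over 15 min, normalized, Hill-fitted.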

[3] = Confirmatory screen GU Rhodamine qHTS for Zika virus inhibitors qHTS (AID 1347157); details: purified enzyme assay, Rhodamine110 substrate fluorescence, 15 min; further: potency means the concentration at half of the fitted maximal effect; nearly all actives have a fitted effect of over 70% in size
Outline: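 Percent inhibition came from the 15-min rise in Rhodamine110 fluorescence (1.5 microM substrate, ~15% conversion), normalized to no-inhibitor and no-enzyme wells and Hill-fitted. Unlinked protease, 25 nM, pH 8.0 Tris buffer; compounds up to 114 microM, 15-min preincubation.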

[4] = system: Zika virus NS2B-NS3 protease (unlinked complex); test: Primary screen GU Rhodamine qHTS for Zika virus inhibitors: Unlinked NS2B-NS3 protease assay (AID 1347159); further: nearly all actives have a fitted effect of over 60% in size; further: potency means the concentration at half of the fitted maximal effect
Outline: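 In dose–response format, inhibition of unlinked protease (25 nM) was measured with 1.5 microM bis-peptide Rhodamine110 substrate. Aprotinin served as the intraplate control.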

[5] = system: Zika virus NS2B-NS3 protease (linked construct); test: Primary screen NINDS Rhodamine qHTS for Zika virus inhibitors (AID 1347160); further: nearly all actives have a fitted effect of over 55% in size; further: potency means the concentration at half of the fitted maximal effect; on activity change, negative = inhibition: on the % scale 0 is the no-effect control and ±100 the full control effect
Outline: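 Each compound, titrated, sat 15 min with 25 nM linked protease before 1.5 microM Rhodamine110 substrate went in. Fluorescence gain over the next 15 min, in pH 8.0 Tris with Tween 20, gave Hill-fitted curves.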

[6] = Confirmatory screen NINDS Rhodamine qHTS for Zika virus inhibitors (AID 1347161); details: purified enzyme assay, Rhodamine110 substrate fluorescence, 15 min; further: potency means the concentration at half of the fitted maximal effect; nearly all actives have a fitted effect of over 60% in size
Outline: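 Enzyme (25 nM, linked NS2B-NS3) was preincubated 15 min with compound in 10 mM Tris-HCl pH 8.0, 0.01% Tween 20. Rhodamine110 substrate (1.5 microM) was then added and fluorescence read at start and after 15 min.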

[7] = Vero cells viability qHTS for Zika virus inhibitors (AID 1347167); further: on the % scale 0 is the no-effect control and ±100 the full control effect
Outline: (§1)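 Luminescent ATP readout (CellTiter Glo) after 30 min at 37 degrees C gives viability; cells in DMEM + 4% FBS were treated 24 to 48 hours with compound, following overnight attachment.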

[8] = HepG2 cells viability qHTS for Zika virus inhibitors (AID 1347168); further: on the % scale 0 is the no-effect control and ±100 the full control effect
Outline: as §1

[9] = system: Zika virus NS2B-NS3 protease; test: Primary screen GU AMC qHTS for Zika virus inhibitors (AID 1347154);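 further: 0% = no-inhibitor control and -100% = no-enzyme control; nearly all actives have a fitted effect of over 70% in size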
Outline: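 Fluorogenic AMC-substrate cleavage by noncovalent NS2B-NS3 protease complex (25 nM, pH 8.0 Tris buffer with Tween 20) followed for 15 minutes at room temperature (~20% conversion). Percent inhibition from ex340/em450 signal change, fitted by 4-parameter Hill equation.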

[10] = ZIKV-mCherry secondary qHTS for Zika virus inhibitors (AID 1347158); further: top concentration of the series differs between compounds
Outline: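 This orthogonal imaging screen measured ZIKV-mCherry infection of Vero cells exposed to compound, MOI 1, 48-72 h. Percent infection came from segmented nuclei scored mCherry-positive above 3 SD of negative controls.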

[11] = system: Zika virus NS2B-NS3 protease (linked construct); test: 384 well plate NINDS Rhodamine confirmatory qHTS for Zika virus inhibitors (AID 1347164);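 further: fluorescence from protease cleavage of Ac-LKRR-rhodamine 110 substrate; nearly all actives have a fitted effect of over 65% in size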; further: potency means the concentration at half of the fitted maximal effect;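 on activity change, negative = inhibition: top concentration of the series differs between compounds; plate controls were no-inhibitor control for no effect and no-enzyme control for full effect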
Outline: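 Enzyme (final 5/30/60 nM) + cpd (DMSO), ~15 min; add Ac-LKRR-Rd 10 microM final; 25 min RT, dark; FI ex 485/em 538; normalized to no-enzyme, no-inhibitor ctrls; aprotinin intraplate ctrl.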

[12] = Tertiary RLuc qRT-PCR qHTS assay for Zika virus inhibitors (AID 1347169); further: nearly all actives have a fitted effect of over 55% in size; further: potency means the concentration at half of the fitted maximal effect; on activity change, negative = inhibition: top concentration of the series differs between compounds; on the % scale 0 is the no-effect control and ±100 the full control effect
Outline: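 Vero, 1,000 cells/well, o/n 37 C; cpd pinned in DMSO; ZIKV-RLuc Cambodian, MOI 1-2, 48-72 h 37 C; live-cell RLuc substrate, lum read at 1-1.5 h.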

[13] = system: Zika virus NS2B-NS3 protease (linked); test: 384 well plate NINDS AMC confirmatory qHTS for Zika virus inhibitors (AID 1347163); further: nearly all actives have a fitted effect of over 50% in size; further: potency means the concentration at half of the fitted maximal effect;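 on activity change, negative = inhibition: linked protease at 5 30 or 60 nM final depending on run; fluorescence of AMC released from Ac-VKTGKR-AMC peptide cleaved by the protease; top concentration of the series differs between compounds; 0% = no-inhibitor control and -100% = no-enzyme control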
Outline: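 Enzyme (5, 30 or 60 nM final) first met test compounds for ~15 min. The AMC-tagged peptide Ac-VKTGKR-AMC followed at 30 microM. Fluorescence was then recorded at 25 min and scaled against no-enzyme and no-inhibitor wells.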

CC(=O)O[C@@H]1C[C@]2(C)[C@@]3(CCC4[C@@]5(C)CC[C@H](O[C@@H]6O[C@H](C(=O)O)[C@@H](O)[C@H](O[C@@H]7O[C@H](CO)[C@H](O)[C@H](O)[C@H]7O[C@@H]7O[C@@H](C)[C@H](O)[C@@H](O)[C@H]7O[C@@H]7OC[C@](O)(CO)[C@H]7O)[C@H]6O[C@@H]6O[C@H](CO)[C@H](O)[C@H](O)[C@H]6O)C(C)(C)C5CC[C@]42C)O[C@@H](O)[C@]12C3CC(C)(C)[C@@H](OC(=O)/C=C/c1ccc(O)c(O)c1)[C@@H]2OC(=O)/C=C/c1ccccc1 (stereo partly specified)
inactive: activity change, negative = cytotoxicity [7] -1.71% [at 8.96 µM] | activity change, negative = cytotoxicity [8] 0.159% [at 8.96 µM]
active: Potency [1] 10.5 µM | Potency [2] 7.42 µM | Potency [3] 3.32 µM | Potency [4] 3.16 µM | Potency [5] 2.46 µM | Potency [6] 1.66 µM

O=C(O)CC/C=C\CC[C@H]1[C@@H](N2CCCCC2)[C@@H](O)C[C@@H]1OCc1ccc(-c2ccccc2)cc1
inactive: outcome [9]

Nc1c(N=Nc2ccc(-c3ccc(N=Nc4cc(S(=O)(=O)O)c5ccccc5c4N)cc3)cc2)cc(S(=O)(=O)O)c2ccccc12
active: Potency [3] 2.51 µM | Potency [6] 2.24 µM | Potency [11] 7.08 µM
inactive: outcome [10]

CCCCC/C=C\C/C=C\CCCCCCCC(=O)O
inactive: activity change, negative = inhibition [9] 4.61% [at 6.83 µM]

CC(C)C1=CCC(C)(O)C(OC2OC(CO)C(O)C(O)C2O)C1 (stereo unspecified)
active: Potency [3] 27.3 µM | Potency [4] 22.4 µM | Potency [5] 10 µM | Potency [6] 7.68 µM | Potency [11] 5.62 µM
inactive: outcome [10] | outcome [7] | outcome [8] | Potency [12]

O=C(O)c1ccc(CCCc2ccc(OCCc3ccc(F)cc3)cc2)o1
inactive: Potency [11] | outcome [7] | outcome [8]
active: Potency [1] 44.1 µM | Potency [2] 49.4 µM | Potency [3] 3.12 µM | Potency [4] 4.47 µM | Potency [5] 3.98 µM | Potency [6] 2.78 µM | Potency [13] 5.01 µM

CC12CCC3C(C)(C)C(O)CCC3(C)C1Cc1c(oc(C(=O)O)cc1=O)O2 (stereo unspecified)
inactive: Potency [5] | Potency [12]
active: Potency [3] 24.3 µM | Potency [6] 27.3 µM

NCc1ccc(OCCCc2sc(-c3ccc4c(c3)/C(=N/Nc3nc5ccccc5s3)CCC4)nc2C(=O)O)cc1
inactive: Potency [5] | Potency [12]
active: Potency [3] 13.9 µM | Potency [4] 39.8 µM | Potency [6] 17.5 µM

O=C(O)c1cc(O)c2cccc(O)c2c1O[C@@H]1O[C@H](CO)[C@@H](O)[C@H](O)[C@H]1O
active: Potency [1] 30.6 µM | Potency [2] 30.6 µM | Potency [3] 10.9 µM | Potency [4] 10 µM | Potency [5] 5.01 µM | Potency [6] 2.73 µM | Potency [11] 2.82 µM
inactive: outcome [10] | Potency [13] | outcome [7] | outcome [8] | Potency [12]

Cc1nn(C)c(COc2ccc(N3CCN(S(=O)(=O)N(C)C)CC3)cc2)c1-c1cccc2c(CCCOc3cccc4ccccc34)c(C(=O)O)n(CCN3CCOCC3)c12
inactive: Potency [5] | Potency [12]
active: Potency [3] 1.75 µM | Potency [4] 4.47 µM | Potency [6] 1.56 µM

OC[C@H]1O[C@@H](Oc2ccc(O)c3cccc(O)c23)[C@H](O)[C@@H](O)[C@@H]1O
inactive: Potency [5] | Potency [12]
active: Potency [3] 4.85 µM | Potency [4] 10 µM | Potency [6] 6.1 µM

CC1(C)CC[C@]2(C(=O)O[C@@H]3O[C@H](CO)[C@@H](O)[C@H](O)[C@H]3O)CC[C@]3(C)C(=CCC4[C@@]5(C)C[C@@H](O)[C@H](O)[C@@](C)(CO)C5CC[C@]43C)C2C1 (stereo partly specified)
active: Potency [3] 11.7 µM
inactive: Potency [4] | Potency [12]

COc1cccc(-n2nc(C(=O)O)cc2-c2ccc(C3CCCCC3)c(Cl)c2)c1
inactive: outcome [7] | outcome [8]
active: Potency [1] 13.9 µM | Potency [2] 12.4 µM | Potency [3] 2.21 µM | Potency [4] 1.78 µM | Potency [5] 2.51 µM | Potency [6] 1.97 µM | Potency [11] 5.01 µM | Potency [12] 18.6 µM

O=C(/C=C/c1c(C(=O)O)[nH]c2cc(Cl)cc(Cl)c12)Nc1ccccc1
active: Potency [1] 44.1 µM | Potency [2] 44.1 µM | Potency [3] 2.78 µM | Potency [4] 3.55 µM | Potency [5] 3.16 µM | Potency [6] 2.48 µM | Potency [13] 1.12 µM | Potency [11] 8.91 µM
inactive: outcome [10] | outcome [7] | outcome [8] | Potency [12]

CC(=O)N[C@@H](CC(=O)O)C(=O)N[C@@H](CCC(=O)O)C(=O)O (Ac-Asp-Glu-OH)
inactive: outcome [9]

CC(C)(O)C1CC=C(C(=O)OCC2OC(Oc3c(O)cc(C(=O)O)cc3O)C(O)C(O)C2O)CC1 (stereo unspecified)
active: Potency [6] 7.64 µM
inactive: Potency [1] | Potency [4] | outcome [7] | outcome [8] | Potency [12]
